From PubChem BioAssay (Tox21)
Inconclusive results are not listed. A number with no mark means an inactive call. The source made the active and inactive calls. Calls follow the shape of the dose curve; as a rule, active = well fitted inhibition curve with a large enough effect in the repeat runs; inconclusive = weak or mixed curves; inactive = no such curve, though single readings can be large or run the other way.

Target: Aromatase (Homo sapiens) (UniProt P11511)
Test: qHTS assay to identify aromatase inhibitors (AID 743083); also: nearly all actives have a fitted effect of over 55% in size
Conditions: MCF-7 aro ERE, testosterone-driven ERE luciferase, 24 h; series mostly up to 70.3 µM; activity, negative = inhibition: at the top concentration
% is scaled to controls: 0 for no effect and ±100 for the full control effect.

Aromatase (Homo sapiens), sequence (P11511 whole entry, looked up): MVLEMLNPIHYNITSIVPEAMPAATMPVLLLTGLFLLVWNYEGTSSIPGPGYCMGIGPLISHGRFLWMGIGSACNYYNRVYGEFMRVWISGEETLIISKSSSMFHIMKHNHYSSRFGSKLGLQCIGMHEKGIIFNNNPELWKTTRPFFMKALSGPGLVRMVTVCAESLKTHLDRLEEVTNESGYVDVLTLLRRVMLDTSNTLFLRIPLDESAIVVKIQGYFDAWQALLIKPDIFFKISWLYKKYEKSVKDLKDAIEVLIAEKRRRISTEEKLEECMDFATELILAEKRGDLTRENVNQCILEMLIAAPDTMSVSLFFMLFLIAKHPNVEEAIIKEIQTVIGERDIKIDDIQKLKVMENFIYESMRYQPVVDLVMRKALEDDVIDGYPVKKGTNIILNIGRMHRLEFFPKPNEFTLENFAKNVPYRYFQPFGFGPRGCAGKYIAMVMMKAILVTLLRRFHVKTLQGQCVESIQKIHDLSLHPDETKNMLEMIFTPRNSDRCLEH

| Compound | Potency | activity, negative = inhibition |
| --- | --- | --- |
| C=CC(=O)O | inactive | – |
| CN1C(CSCC(F)(F)F)Nc2cc(Cl)c(S(N)(=O)=O)cc2S1(=O)=O (configuration not stated) | – | -1.69% |
| CC(C)(C)S | – | 13.6% [at 95 µM] |
| CNc1c2c(nn1C)CCCC2 | – | 7.35% |
| O=C(O)c1cccc(Oc2ccccc2)c1 | – | -0.675% |
| COc1cc(NS(=O)(=O)c2ccc(N)cc2)nc(C)n1 | – | -8.99% |
| O=C(NC(Cc1cc(=O)[nH]c2ccccc12)C(=O)O)c1ccc(Cl)cc1 (configuration not stated) | – | 11% |
| CCCCCCCCCCCC(=O)OCC(O)CO (configuration not stated) | inactive | – |
| Cc1cn([C@H]2C[C@H](F)[C@@H](CO)O2)c(=O)[nH]c1=O | – | -0.172% |
| CC(C)(O)CCc1ccccc1 | – | 14.9% |
| CC(C)CC(O)CC(C)C | – | 5.77% |
| Cc1ccc(N(CCO)CCO)cc1 | – | 19.2% |
| CCCCCCCCCCCCCCCC(=O)OCC | – | 14% |
| CC(C)(C)C1(CCc2ccc(Cl)cc2)CO1 (configuration not stated) | – | -4.95% |
| Cc1ccc(S(=O)(=O)NC(=O)NC2CCCCC2)cc1 | – | 15% |
| O=C(O)CNC(=O)c1ccccc1I | – | -1.91% |
| ClC1=C(Cl)C1(Cl)Cl | – | -6.03% [at 95 µM] |
| OCC(CO)n1cnc(-c2ccc(F)cc2)c1-c1ccnc(Oc2ccccc2)n1 | – | 13.8% |
| CNC1CCCN(c2c(F)cc3c(=O)c(C(=O)O)cn(C4CC4)c3c2OC)C1 (configuration not stated) | – | -2.28% |

| Compound | Potency | activity, negative = inhibition |
| --- | --- | --- |
| CC[C@H]1OC(=O)[C@H](C)[C@@H](O[C@H]2C[C@@](C)(OC)[C@@H](O)[C@H](C)O2)[C@H](C)[C@@H](O[C@@H]2O[C@H](C)C[C@H](N(C)C)[C@H]2O)[C@](C)(O)C[C@@H](C)CN(C)[C@H](C)[C@@H](O)[C@]1(C)O | inactive | – |
| CC(C)C(=O)OCCOc1ccccc1 | – | -6.88% |
| CC1=C2[C@@H]([C@H](C)CC[C@H]2/C=C(\C)C(=O)O)[C@H](O)C1 | – | 5.45% |
| CC(=O)OCCC1CCCCC1 | – | 16.9% |
| CC(C)C1CCC(C(=O)N[C@H](Cc2ccccc2)C(=O)O)CC1 (some centres not stated) | – | 24.9% |
| CCCCCCC(O)CCOC(C)=O (configuration not stated) | – | -24.9% [at 260 µM] |
| CC(C)N(C)C | – | 29.6% |
| CC(C)COC(=O)COc1cc(Cl)c(Cl)cc1Cl | – | -0.901% |
| O=CNNC=O | – | -1.77% [at 95 µM] |
| C=CC(=O)NC(C)C | – | -0.0644% |
| CC1CCCC(=O)C1=O (configuration not stated) | – | -2.05% |
| O=c1[nH]c2cc(C(F)(F)F)c(N3CCOCC3)cc2n(CP(=O)(O)O)c1=O | – | 0.483% |
| O=P(O)(O)Oc1ccccc1 | – | 9.1% |
| CCC(CO)(CO)CO | – | 4.95% [at 95 µM] |
| O=C(Nc1ccc(C(=O)O)c(O)c1)c1ccccc1 | – | 20.2% |
| O=C(CCS)OCC(COC(=O)CCS)(COC(=O)CCS)COC(=O)CCS | – | -20% |
| CC[C@H]1OC(=O)[C@H](C)[C@@H](O[C@H]2C[C@@](C)(OC)[C@@H](O)[C@H](C)O2)[C@H](C)[C@@H](O[C@@H]2O[C@H](C)C[C@H](N(C)C)[C@H]2O)[C@](C)(O)C[C@@H](C)/C(=N\OCOCCOC)[C@H](C)[C@@H](O)[C@]1(C)O | inactive | – |
| Cc1cccc2sc(N)nc12 | – | 0.135% [at 95 µM] |
